In PubChem BioAssay (NCATS):
Results filed as inconclusive are left out. Calls of active or inactive are those of the source. The call rests on the fitted dose curve; in most records, active means well fitted curve in the direction sought with a large enough effect; inconclusive means small, poorly fitted or top-dose-only effect, or another doubt; inactive means no such curve, though single readings can be large; an effect the other way counts as inactive or inconclusive.

What was measured:
[1] = Quantitative High-Throughput drug screen in 47 multiple myeloma cell lines against the NCATS MIPE library collection: JJN3_DSMZ cell viability assay (AID 1918966; further: nearly all actives have a fitted effect of over 50% in size; further: potency means the concentration at half of the fitted maximal effect); conditions: JJN3 myeloma cells viability, CellTiter-Glo ATP, 48 h; series mostly up to 45.8 µM
How it was run: (§1)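 Viability readout: CellTiter-Glo luminescence following 5 min room-temperature incubation with reagent. Prior exposure: 48 h, 37C, humidified 5% CO2, 500 cells per well.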

[2] = Quantitative High-Throughput drug screen in 47 multiple myeloma cell lines against the NCATS MIPE library collection: Karpas25_ECACC cell viability assay (AID 1918968; further: nearly all actives have a fitted effect of over 35% in size; further: potency means the concentration at half of the fitted maximal effect); conditions: Karpas25 myeloma viability, CellTiter-Glo ATP, 48 h; series mostly up to 45.8 µM
How it was run: as §1

[3] = Quantitative High-Throughput drug screen in 47 multiple myeloma cell lines against the NCATS MIPE library collection: KMS12BM_JCRB cell viability assay (AID 1918971); conditions: KMS12BM myeloma viability, CellTiter-Glo ATP, 48 h; series mostly up to 45.8 µM; further: nearly all actives have a fitted effect of over 35% in size; further: potency means the concentration at half of the fitted maximal effect
How it was run: as §1

[4] = Quantitative High-Throughput drug screen in 47 multiple myeloma cell lines against the NCATS MIPE library collection: KMS12PE_JCRB cell viability assay (AID 1918972); conditions: KMS12PE myeloma viability, CellTiter-Glo ATP, 48 h; series mostly up to 45.8 µM; further: nearly all actives have a fitted effect of over 30% in size; further: potency means the concentration at half of the fitted maximal effect
How it was run: (§2)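 qHTS of the MIPE 4.0 collection: 500 myeloma cells/well, 48 h drug exposure at 37C in 5% CO2, then CellTiter-Glo for 5 min at room temperature before luminescence reading.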

[5] = Quantitative High-Throughput drug screen in 47 multiple myeloma cell lines against the NCATS MIPE library collection: JIM3_ECACC cell viability assay (AID 1918963; further: nearly all actives have a fitted effect of over 35% in size); conditions: JIM3 myeloma viability, CellTiter-Glo ATP, 48 h; series mostly up to 45.8 µM
How it was run: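 Inhibition of cell viability is measured here. Each line was plated at 500 cells per well, treated with MIPE 4.0 drugs, kept 48 hours at 37C, then assayed for ATP content by CellTiter-Glo luminescence.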

[6] = Quantitative High-Throughput drug screen in 47 multiple myeloma cell lines against the NCATS MIPE library collection: H1112_PLB cell viability assay (AID 1918967; further: nearly all actives have a fitted effect of over 30% in size; further: potency means the concentration at half of the fitted maximal effect); conditions: H1112 myeloma cells viability, ATP luminescence, 48 h; series mostly up to 45.8 µM
How it was run: as §1

[7] = Quantitative High-Throughput drug screen in 47 multiple myeloma cell lines against the NCATS MIPE library collection: KMS27_JCRB cell viability assay (AID 1918970); conditions: KMS27 myeloma cells, CellTiter-Glo ATP viability, 48 h; series mostly up to 45.8 µM; further: nearly all actives have a fitted effect of over 30% in size; further: potency means the concentration at half of the fitted maximal effect
How it was run: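 Viability inhibition screen, 48 h compound exposure, luminescent ATP read-out.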

[8] = Quantitative High-Throughput drug screen in 47 multiple myeloma cell lines against the NCATS MIPE library collection: JIM1_ECACC cell viability assay (AID 1918964; further: potency means the concentration at half of the fitted maximal effect); conditions: JIM1 myeloma viability, CellTiter-Glo ATP luminescence, 48 h; series mostly up to 45.8 µM
How it was run: as §1

[9] = Quantitative High-Throughput drug screen in 47 multiple myeloma cell lines against the NCATS MIPE library collection: INA6_PLB cell viability assay (AID 1918965; further: nearly all actives have a fitted effect of over 55% in size; further: potency means the concentration at half of the fitted maximal effect); conditions: INA6 myeloma viability, CellTiter-Glo ATP luminescence, 48 h; series mostly up to 45.8 µM
How it was run: as §2

Measured: Potency

CC(C)OC(=O)OCOP(=O)(CO[C@H](C)Cn1cnc2c(N)ncnc21)OCOC(=O)OC(C)C
active: [1] 18.7 µM | [2] 14.8 µM | [3] 7.43 µM | [4] 29.6 µM

CCOc1cc(N)c(Cl)cc1C(=O)NCC1CN(Cc2ccc(F)cc2)CCO1 (stereo not given)
inactive: [5] | [1] | [6] | [7] | [4]

CCN[C@H]1C[C@H](C)S(=O)(=O)c2sc(S(N)(=O)=O)cc21
inactive: [8] | [9] | [6] | [2] | [7] | [3] | [4]

CC(C)(Sc1cc(C(C)(C)C)c(O)c(C(C)(C)C)c1)Sc1cc(C(C)(C)C)c(O)c(C(C)(C)C)c1
inactive: [1] | [7] | [3]
active: [9] 4.69 µM

CCCN[C@H]1CCc2nc(N)sc2C1
inactive: [8] | [9] | [1] | [6]
active: [2] 2.09 µM

COc1cnc(NS(=O)(=O)c2ccc(N)cc2)nc1
active: [4] 14.8 µM
inactive: [5] | [6]

Nc1ccc(S(=O)(=O)Nc2ccccn2)cc1
inactive: [9] | [6] | [7] | [4]

CCN(C)C(=O)Oc1cccc([C@H](C)N(C)C)c1
inactive: [8] | [9] | [6] | [2] | [4]

CCN(CC)CC#CCOC(=O)C(O)(c1ccccc1)C1CCCCC1 (stereo not given)
inactive: [5] | [6] | [3]
active: [4] 26.4 µM

CN(Cc1cc(Br)cc(Br)c1N)C1CCCCC1
inactive: [6] | [7] | [4]

CCn1cc(C(=O)O)c(=O)c2cc(F)c(N3CCN(C)CC3)cc21
active: [3] 2.64 µM
inactive: [5] | [6] | [7] | [4]

CC(=O)[C@H]1CC[C@H]2[C@@H]3CCC4=CC(=O)CC[C@]4(C)[C@H]3CC[C@]12C
active: [9] 16.6 µM

Cc1noc(NS(=O)(=O)c2ccc(N)cc2)c1C
inactive: [9] | [6] | [2] | [7] | [4]

CC(C)Cn1cnc2c(N)nc3ccccc3c21
active: [1] 18.7 µM | [3] 14.8 µM
inactive: [5] | [6] | [2]

CN1CCN(c2c(F)cc3c(=O)c(C(=O)O)cn(CCF)c3c2F)CC1
inactive: [5] | [6] | [2] | [7] | [4]

CC(C)OC(=O)C(C(=O)OC(C)C)=C1SC=CS1
active: [3] 14.8 µM
inactive: [8] | [1] | [6] | [2] | [4]

COc1cc2ncnc(Nc3cccc(Cl)c3)c2cc1OC
active: [1] 33.2 µM | [2] 20.9 µM | [7] 29.6 µM | [3] 26.4 µM | [4] 20.9 µM

CCCCOc1ccc(CC(=O)NO)cc1
active: [6] 8.33 µM | [2] 6.62 µM | [7] 33.2 µM | [3] 20.9 µM | [4] 23.5 µM

O=C(O)c1ccc(-n2nc(-c3ccccc3O)nc2-c2ccccc2O)cc1
active: [8] 18.7 µM | [9] 18.7 µM | [7] 18.7 µM | [3] 20.9 µM

COc1ccc2c(c1)c(CC(=O)OCC(=O)O)c(C)n2C(=O)c1ccc(Cl)cc1
inactive: [8] | [9] | [1] | [6] | [3] | [4]

COc1ccc(C(=O)CC(=O)c2ccc(C(C)(C)C)cc2)cc1
active: [1] 0.935 µM | [6] 7.43 µM | [2] 2.35 µM | [7] 3.32 µM | [3] 2.35 µM | [4] 5.26 µM

O=C(NCC1CN(c2ccc(N3CCOCC3=O)cc2)C(=O)O1)c1ccc(Cl)s1 (stereo not given)
active: [2] 16.6 µM
inactive: [6] | [3]

CS(=O)(=O)c1ccc([C@@H](O)[C@@H](CO)NC(=O)C(Cl)Cl)cc1
active: [9] 11.8 µM | [4] 2.35 µM
inactive: [6] | [7] | [3]

COc1nc(N)nc2c1ncn2[C@@H]1O[C@H](CO)[C@@H](O)[C@@H]1O
active: [1] 13.2 µM
inactive: [8] | [6] | [2] | [3] | [4]

CCOC(=O)c1ccc(C#Cc2ccc3c(c2)C(C)(C)CCS3)nc1
active: [6] 20.9 µM | [4] 11.8 µM
inactive: [9] | [7]
